Assay [1] is described as follows: Primary qHTS for Huh7 cytotoxicity: counterscreen for inhibitors of MERS-S pseudotyped particle cell entry (AID 1479147). The note with it: outcome: dose series up to 57.1 µM unless noted.
Assay [2] is described as follows: Primary qHTS for inhibitors of MERS-S pseudo-typed particle cell entry (AID 1479149). For activity change, negative = inhibition: % is set by controls: 0 for no effect and ±100 for the full control effect. Note: nearly all actives have a fitted effect of over 60% in size. The note with it: outcome: dose series up to 57.1 µM unless noted. On the technique in general: qHTS replaces the single test concentration by a dilution series.
The nature of assay [3]: Primary qHTS for Vero E6 cytotoxicity: counterscreen for inhibitors of SARS-S pseudo-typed particle cell entry (AID 1479150). Note: potency is the fitted concentration of half-maximal effect. The note with it: outcome: dose series up to 57.1 µM unless noted.
Assay [4] is described as follows: Cytotoxicity counterscreen for inhibitors of SARS-CoV-2 cell entry (AID 1645845). Note: nearly all actives have a fitted effect of over 50% in size. Conditions: outcome: dose series up to 57.1 µM unless noted. In outline:
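HEK293-ACE2 cells (Expi293F stably expressing human ACE2) seeded overnight, then compound for 1 h plus 48 h at 37C. Viability as ATP content by luminescence; normalized to wells with cells and media-only wells.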

Assay [5] can be described thus: Primary qHTS to identify inhibitors of SARS-CoV-2 cell entry (AID 1645846). Note: nearly all actives have a fitted effect of over 45% in size. Note: potency is the fitted concentration of half-maximal effect. Conditions: SARS-CoV-2 pseudovirus cell entry assay, luminescence; activity change, negative = inhibition: at 57.1 µM (top of the series) unless noted. The essentials: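 Data are normalized to wells receiving SARS-CoV-2-S pseudoparticles and those given bald particles. Entry signal was luciferase luminescence in stable hACE2 Expi293F cells, 48 hr post-infection, after 1 hr compound pretreatment.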

Assay [6] in a line: KB-8-5-11 P-gp reporter qHTS against the NCATS DSHEA and TCM libraries (AID 1919977; active = well fitted curve in the direction sought with a large enough effect; an effect the other way counts as inactive or inconclusive; note: 0% is about no effect). The essentials:
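Cells were seeded, allowed ~4 h to attach, dosed by pin tool (substance titrations), incubated ~72 h at 37C, then lysed with CellTiter-Glo for 30 min at room temperature before luminescence reading.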

Assay [7] can be described thus: VSVG counterscreen qHTS to identify inhibitors of SARS-CoV-2 cell entry (AID 1645847). Note: potency is the fitted concentration of half-maximal effect; nearly all actives have a fitted effect of over 65% in size. The essentials:
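Counterscreen using VSV-G (not spike) pseudotyped MLV particles on ACE2-expressing Expi293F cells after 1 h compound preincubation; infection ran 48 h at 37 °C. Data normalized to VSV-G PP and bald-PP wells.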

The target in assay [8] is Bile acid receptor (Homo sapiens) (UniProt Q96RI1). Briefly: qHTS assay for small molecule agonists of farnesoid X receptor signaling (AID 588527).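 Note: 0% = vehicle basal and 100% = reference agonist.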 The note with it: HEK293T FXR-UAS-bla, beta-lactamase ratio, 16 h; stronger effect = higher value. In outline: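 Quantitative HTS used FXR-UAS-bla HEK293T cells with 16 h compound incubation at 37 C. EC50 values came from concentration-response curves normalized to chenodeoxycholic acid.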
Sequence of Bile acid receptor (Homo sapiens) (Q96RI1 whole entry, looked up): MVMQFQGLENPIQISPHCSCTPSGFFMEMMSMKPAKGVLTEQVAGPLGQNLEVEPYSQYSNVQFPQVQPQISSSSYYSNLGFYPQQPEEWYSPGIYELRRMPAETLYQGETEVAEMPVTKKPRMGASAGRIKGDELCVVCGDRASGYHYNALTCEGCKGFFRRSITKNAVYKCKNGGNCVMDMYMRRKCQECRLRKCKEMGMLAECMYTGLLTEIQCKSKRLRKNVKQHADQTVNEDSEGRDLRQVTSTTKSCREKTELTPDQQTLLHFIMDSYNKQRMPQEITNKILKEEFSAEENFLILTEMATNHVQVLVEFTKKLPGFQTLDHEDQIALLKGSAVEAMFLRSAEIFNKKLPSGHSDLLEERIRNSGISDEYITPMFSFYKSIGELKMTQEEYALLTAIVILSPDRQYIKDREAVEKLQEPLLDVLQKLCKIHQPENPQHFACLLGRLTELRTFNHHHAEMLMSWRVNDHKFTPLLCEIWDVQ

In assay [9] the target is Peroxisome proliferator-activated receptor delta (Homo sapiens) (UniProt Q03181). Briefly: qHTS assay for small molecule agonists of peroxisome proliferator-activated receptor delta signaling (AID 588534).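 Note: 0% = DMSO basal wells and 100% = positive control agonist at 10 µM.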 The essentials: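 Cell-based beta-lactamase reporter assay run in agonist mode: cells seeded and incubated 5 hrs at 37 C, compounds added and incubated 18 hrs at 37 C. CCF4 dye fluorescence read after 2 hrs at RT; EC50 and efficacy from Hill fits.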
Sequence of Peroxisome proliferator-activated receptor delta (Homo sapiens) (Q03181 whole entry, looked up): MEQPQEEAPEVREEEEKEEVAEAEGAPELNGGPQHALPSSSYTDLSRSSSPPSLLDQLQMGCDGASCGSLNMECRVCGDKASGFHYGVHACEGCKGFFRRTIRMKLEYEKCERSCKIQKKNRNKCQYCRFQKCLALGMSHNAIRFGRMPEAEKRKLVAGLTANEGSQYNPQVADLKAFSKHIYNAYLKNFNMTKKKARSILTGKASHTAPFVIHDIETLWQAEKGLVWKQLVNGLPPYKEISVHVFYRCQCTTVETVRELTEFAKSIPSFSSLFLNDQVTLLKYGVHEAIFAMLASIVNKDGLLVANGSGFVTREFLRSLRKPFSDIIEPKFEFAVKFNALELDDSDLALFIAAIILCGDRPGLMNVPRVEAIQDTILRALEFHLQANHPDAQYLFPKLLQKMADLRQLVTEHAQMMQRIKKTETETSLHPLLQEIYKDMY

A short description of assay [10]: S16 Schwann cell PMP22 intronic element firefly luciferase assay (AID 624032; active = well fitted curve in the direction sought with a large enough effect; an effect the other way counts as inactive or inconclusive; note: potency is the fitted concentration of half-maximal effect; nearly all actives have a fitted effect of over 30% in size). The essentials:
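Rat S16 Schwann cells stably carrying firefly luciferase driven by a PMP22 intronic element, in 10% FBS, treated 24 h at 37 C. ONE-Glo luminescence normalized to PTC124 control and DMSO (0%); curves classed by r2, magnitude and activity.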

The nature of assay [11]: S16 Schwann cell PMP22 intronic element beta-lactamase assay (AID 624044). Note: potency is the fitted concentration of half-maximal effect; nearly all actives have a fitted effect of over 15% in size. Conditions: S16 rat Schwann cells, PMP22 element beta-lactamase FRET, 24 h; ratio activity, negative = inhibition: at 38.3 µM (top of the series) unless noted. In outline:
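Rat S16 Schwann cells with beta-Lac driven by a PMP22 intronic element, compound-treated 24 h at 37 °C. LiveBLAzer FRET B/G read: 460 nm normalized to potassium clavulanate vs DMSO; 535 nm FRET as viability; concentration-effect curves classified.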

“And” between values parts separate entries of the source, which are not always exact repeats. Equal values may be shown once. Records with an inconclusive call do not appear. The source made the active and inactive calls. Unless noted, calls come from the whole dose curve.

`CC(C)OC(=O)[C@H](C)N[P@@](=O)(OC[C@H]1O[C@@H](n2ccc(=O)[nH]c2=O)[C@](C)(F)[C@@H]1O)Oc1ccccc1`: the Potency entry in assay [1], in assay [2], in assay [3] and in assay [4] was “inactive” in each case. In addition, the activity change, negative = inhibition in [5] is -25.3%.
Consider `CC(C)CCC[C@@H](C)[C@H]1CC[C@H]2[C@@H]3CC=C4C[C@@H](O)CC[C@]4(C)[C@@H]3CC[C@]12C`, for which the Potency entry in assay [1], in [2], in assay [3], in assay [4] and in assay [5] was “inactive” each time.
Turning to `C/C(=C(/CCO)SSCC1CCCO1)N(C=O)Cc1cnc(C)nc1N` (stereo unspecified), the Potency entry in assay [1], in [2], in assay [3] and in assay [4] was “inactive” throughout. The activity change, negative = inhibition in assay [5] was -21.7%.
Turning to `CC(C)c1nc(N(C)S(C)(=O)=O)nc(-c2ccc(F)cc2)c1/C=C/[C@@H](O)C[C@@H](O)CC(=O)O`, the Potency entry in assay [1], in assay [2], in assay [3], in assay [4] and in assay [5] was “inactive” throughout.
In the case of `CCCCC/C=C/C/C=C/CCCCCCCC(=O)O`, the Potency entry in [1], in assay [2], in [3], in [4] and in assay [6] was “inactive” each time. In addition, the activity change, negative = inhibition in assay [5] was -0.957%.
`OCc1ccccc1`: the Potency entry in [1], in assay [2], in assay [3] and in [4] was “inactive” throughout. Moreover, the activity change, negative = inhibition in assay [5] came to 3.04%.
For the compound `C/C(=C\c1csc(C)n1)[C@@H]1C[C@@H]2O[C@]2(C)CCC[C@H](C)[C@H](O)[C@@H](C)C(=O)C(C)(C)[C@@H](O)CC(=O)N1`, the Potency entry in assay [1], in assay [2], in assay [3] and in assay [4] was “inactive” in each case. The Potency in assay [5] was 2.82 µM (active); in assay [7], 0.152 µM (active).
With `c1ccc2ccccc2c1`, the activation in [8] was 2.2% (inactive) and 1.82% (inactive). In addition, the outcome in assay [9] was inactive. Moreover, the Potency result in assay [1], in assay [2], in assay [3], in [4] and in [5] was “inactive” throughout.
`CS(=O)(=O)Nc1cc2occ(NC=O)c(=O)c2cc1Oc1ccccc1`: the Potency entry in assay [1], in [2], in assay [3] and in assay [4] was “inactive” in each case. Also, the activity change, negative = inhibition in assay [5] is -19.1% and -29.3%.
For `CC(C)n1c(/C=C/[C@H](O)C[C@H](O)CC(=O)O)c(-c2ccc(F)cc2)c2ccccc21`, the values for the Potency in [10], in assay [11] and in assay [3] were 11.4 µM (active), 14.1 µM (active) and 8.91 µM (active), respectively. Moreover, the Potency result in assay [1], in assay [2], in [4] and in assay [5] was “inactive” in each case.
Take `O=C1N=C(N2CCOCC2)CN1c1ccc(Cl)cc1`: the Potency entry in [1], in assay [2], in [3] and in assay [4] was “inactive” in each case. In [5], the activity change, negative = inhibition was -29.2%.

The values above are taken from PubChem BioAssay (NCATS).
